Data reported in PubChem BioAssay AID720597 (Broad Institute, 2013).
Results with a measured potency or affinity are listed apart. A number with no mark means an inactive call.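 Rule for the calls: active = fitted half-maximal dose no more than twice the top valid tested dose, for compounds that lower signal; inconclusive = fit invalid, or curve flat with activity between -70 and -30; inactive = potency past limit, curve flat within ±30, or signal increasing.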

Target: NAD-dependent protein deacylase sirtuin-5, mitochondrial (Homo sapiens) (UniProt Q9NXA8)
Sequence (Q9NXA8 whole entry, looked up): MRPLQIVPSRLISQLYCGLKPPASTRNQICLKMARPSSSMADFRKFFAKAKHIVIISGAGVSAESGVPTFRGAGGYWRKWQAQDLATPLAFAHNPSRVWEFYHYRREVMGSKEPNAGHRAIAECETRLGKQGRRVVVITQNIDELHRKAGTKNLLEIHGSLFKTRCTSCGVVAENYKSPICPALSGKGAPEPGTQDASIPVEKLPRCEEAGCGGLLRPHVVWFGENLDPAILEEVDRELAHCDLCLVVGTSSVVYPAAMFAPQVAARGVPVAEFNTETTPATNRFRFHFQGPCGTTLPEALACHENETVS
Test: blockers of sirtuin-5 peptide desuccinylation – biochemical, fluorescence imaging, cherry-pick, set 6, dose response (AID 720597);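 note: lower AMC signal can also come from blocking the trypsin step; 0% = median of neutral control wells and -100% = median of positive control wells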
Details: Purified SirT5, succinyl-peptide-AMC/trypsin fluorescence; series mostly up to 15 µM; activity change, negative = inhibition: at the top concentration

Row | Structure (SMILES) | activity change, negative = inhibition
1 | C[C@H](CO)N1C[C@H](C)[C@@H](CN(C)C(=O)Nc2ccc(C(F)(F)F)cc2)OCCCC[C@H](C)Oc2ccc(NS(=O)(=O)c3ccc(Cl)cc3)cc2C1=O | 12.7%
2 | CS(=O)(=O)N(CC(=O)NC1CCCC1)c1cccc(F)c1 | 1.17% [at 18 µM]
3 | COc1ccc(S(=O)(=O)Nc2ccc3c(c2)CC(=O)N([C@@H](C)CO)C[C@@H](C)[C@H](CN(C)S(=O)(=O)c2ccc(C)cc2)O3)cc1 | -19.5%
4 | C[C@@H]1CN([C@H](C)CO)C(=O)c2cc(NS(=O)(=O)c3ccc(Cl)cc3)ccc2O[C@@H](C)CCCCO[C@@H]1CN(C)Cc1ccc2c(c1)OCO2 | -15.4%
5 | Cc1ccc(S(=O)(=O)N(C)C[C@H]2OCCCC[C@@H](C)Oc3ccc(NS(=O)(=O)c4ccc(Cl)cc4)cc3C(=O)N([C@H](C)CO)C[C@H]2C)cc1 | -12.6%
6 | COCC(=O)N1C[C@@H](C)[C@@H](OC)CN(C)C(=O)c2ccc(NC(=O)c3cc(C)on3)cc2OC[C@@H]1C | -17%
7 | Cc1cccc(-c2ccc([C@@H]3[C@@H](CO)N4CCCCN(S(=O)(=O)c5ccccc5F)C[C@H]34)cc2)c1 | -19.2%
8 | COc1ccc(S(=O)(=O)Nc2ccc3c(c2)C(=O)N([C@H](C)CO)C[C@H](C)[C@H](CN(C)Cc2ccc(Oc4ccccc4)cc2)O3)cc1 | 13.6%
9 | CO[C@H]1CN(C)C(=O)c2cc(NC(=O)NC3CCCCC3)ccc2OC[C@H](C)N(CCc2ccccc2)C[C@@H]1C | 3.06%
10 | C[C@@H]1CN([C@H](C)CO)S(=O)(=O)c2ccc(C#Cc3cccc(F)c3)cc2O[C@@H]1CN(C)CC1CC1 | -28.8%
11 | C[C@@H]1CCCCO[C@@H](CN(C)S(=O)(=O)c2ccc(Cl)cc2)[C@H](C)CN([C@@H](C)CO)C(=O)c2cc(NS(=O)(=O)c3ccccc3)ccc2O1 | -16.3%
12 | Cc1noc(C)c1NC(=O)Nc1cccc2c1O[C@@H](CN(C)Cc1ccc(Oc3ccccc3)cc1)[C@@H](C)CN([C@@H](C)CO)C2=O | 10.8%
13 | CC(C)CC#Cc1cnc2c(c1)C(=O)N([C@H](C)CO)C[C@H](C)[C@H](CN(C)CC1CCOCC1)O2 | -7.96%
14 | C[C@@H]1CCCCO[C@H](CN(C)Cc2ccc(C(=O)O)cc2)[C@H](C)CN([C@H](C)CO)C(=O)c2cc(NS(=O)(=O)c3cccs3)ccc2O1 | -13.8%
15 | CC(C)CC#Cc1ccc2c(c1)O[C@@H](CN(C)C(=O)C1CCCCC1)[C@H](C)CN([C@H](C)CO)S2(=O)=O | -7.58%
16 | C[C@@H]1CN([C@H](C)CO)C(=O)c2cccc(NC(=O)Nc3ccc(C(F)(F)F)cc3)c2O[C@H]1CN(C)C(=O)Nc1cccc2ccccc12 | -14%
17 | Cc1cccc(-c2ccc([C@H]3[C@H](CO)N4CCCCN(S(=O)(=O)c5cccc(C)c5)C[C@@H]34)cc2)c1 | -30.5%
18 | Cc1ccc(S(=O)(=O)Nc2ccc3c(c2)CC(=O)N([C@@H](C)CO)C[C@H](C)[C@@H](CN(C)Cc2ccc(-c4ccccc4)cc2)O3)cc1 | 33.9%
19 | COc1ccc(NC(=O)N(C)C[C@H]2Oc3ccc(NS(=O)(=O)c4ccc(F)cc4)cc3C(=O)N([C@@H](C)CO)C[C@@H]2C)cc1 | 30.1%
20 | CCCC#Cc1ccc([C@H]2[C@@H](CO)N3CCCCN(S(=O)(=O)Cc4ccccc4)C[C@H]23)cc1 | -4.47%

Row | Structure (SMILES) | activity change, negative = inhibition
21 | C[C@@H]1CCCCO[C@@H](CN(C)Cc2ccc(C(F)(F)F)cc2)[C@H](C)CN([C@@H](C)CO)C(=O)c2cc(NS(=O)(=O)c3ccc(F)cc3)ccc2O1 | -8.51%
22 | Cc1ccc(S(=O)(=O)N(C)C[C@H]2OCCCC[C@H](C)Oc3ccc(NS(=O)(=O)c4ccc(Cl)cc4)cc3C(=O)N([C@@H](C)CO)C[C@H]2C)cc1 | -27.4%
23 | O=C1CNC[C@H]2[C@@H](c3ccc(C4=CCCC4)cc3)[C@H](CO)N12 | 34.8%
24 | COc1ccc(S(=O)(=O)N[C@H]2C=C[C@@H](CC(=O)NCCc3ccncc3)O[C@H]2CO)cc1 | -4.77%
25 | CC(C)CC#Cc1ccc2c(c1)O[C@@H](CN(C)S(=O)(=O)c1cccc(F)c1)[C@@H](C)CN([C@@H](C)CO)S2(=O)=O | -21.2%
26 | C[C@H](CO)N1C[C@H](C)[C@H](CN(C)S(C)(=O)=O)Oc2c(NC(=O)c3ccncc3)cccc2C1=O | -0.231%
27 | CNC[C@@H]1Oc2ccc(NC(=O)Nc3ccc(F)cc3)cc2CC(=O)N([C@H](C)CO)C[C@H]1C | 3.83%
28 | C[C@H]1CN([C@@H](C)CO)S(=O)(=O)c2ccc(/C=C/c3ccccc3)cc2O[C@H]1CN(C)C(=O)c1ccc2c(c1)OCO2 | -5.88%
29 | O=C(Nc1ccc2c(c1)OCO2)N[C@H]1CC[C@H](CCNC(=O)C2CC2)O[C@@H]1CO | 22.9%
30 | COc1ccc(NC(=O)Nc2ccc3c(c2)C(=O)N([C@@H](C)CO)C[C@@H](C)[C@@H](CN(C)Cc2ccc(C(F)(F)F)cc2)O3)cc1 | -1.17% [at 3.8 µM]
31 | COc1ccc(S(=O)(=O)N(C)C[C@@H]2OCCCC[C@H](C)Oc3ccc(NS(=O)(=O)c4ccc(F)cc4)cc3C(=O)N([C@H](C)CO)C[C@H]2C)cc1 | 13.5%
32 | C[C@H]1CN([C@@H](C)CO)S(=O)(=O)c2ccc(/C=C/c3ccccc3)cc2O[C@H]1CN(C)C(=O)NC1CCCC1 | 2.54%
33 | COc1ccc(S(=O)(=O)Nc2ccc3c(c2)C(=O)N([C@@H](C)CO)C[C@H](C)[C@@H](CN(C)Cc2ccc(Oc4ccccc4)cc2)O3)cc1 | 13.7%
34 | C[C@@H]1CN([C@H](C)CO)C(=O)c2cccc(NC(=O)NC3CCCCC3)c2O[C@@H]1CN(C)Cc1ccc(Oc2ccccc2)cc1 | -19%
35 | C[C@@H]1CN([C@@H](C)CO)C(=O)c2cc(NC(=O)Cc3cn(C)c4ccccc34)ccc2O[C@H]1CN(C)Cc1ccc(Cl)c(Cl)c1 | 13.5%
36 | Cc1noc(C)c1S(=O)(=O)Nc1ccc2c(c1)C(=O)N([C@@H](C)CO)C[C@H](C)[C@@H](CN(C)Cc1ccc(C(F)(F)F)cc1)OCCCC[C@@H](C)O2 | -32.6% [at 16 µM]
37 | CN(C)CC#Cc1ccc([C@@H]2[C@@H](CO)N3C(=O)CN(C(=O)c4cccc(F)c4)C[C@@H]23)cc1 | -6.67% [at 16 µM]
38 | C[C@@H]1CN([C@H](C)CO)C(=O)c2cc(C#CC(C)(C)O)cnc2O[C@H]1CN(C)C(=O)CC1CC1 | 26.7%
39 | O=C(C[C@H]1C[C@@H]2c3cc(NC(=O)C4CCC4)ccc3O[C@@H]2[C@@H](CO)O1)NCc1ccc(-c2ccccc2)cc1 | -10.6%
